Assay outcomes: PubChem, several laboratories
Compounds with a hit are over-represented: about 3.7% of the library has one in this group of screens.
BoNT-A LC inh2: blocks Botulinum neurotoxin A light chain protease | multiplex microsphere protease substrate cleavage, flow cytometry | inhibition, % at 10 µM | 0.17% of 360,000 active | AID 588499; further: plate controls were buffer without enzyme for full effect and enzyme alone for no effect
Anthrax LF inh2: inhibitors of Bacillus anthracis lethal factor protease. P15917. multiplex microsphere protease cleavage assay, LF. inhibition, % at 10 µM. 0.12% of 360,000 active. AID 588501; further: plate controls were buffer without enzyme for full effect and enzyme alone for no effect
Autofluor counter: compound fluorescence in toxin protease inhibitor counterscreen; compound autofluorescence counterscreen, microsphere flow cytometry; stronger effect = higher value; fluorescence intensity (no concentration beside the values); 3.1% of 360,000 active; AID 624483; in the data active means fluorescence intensity above about 16000; inconclusive means no clear call, values can overlap the other calls
BH1578 lux ind: inducers of Vibrio cholerae quorum light production without autoinducers; V. cholerae BH1578 lux reporter, luminescence, 6 h; activation, % at 18.7 µM; 0.16% of 350,000 active; in the data active means activation mostly above about 9.7%, no sharp cut-off; inconclusive means no clear call, values can overlap the other calls; inactive means mostly below about 3.7%
BoNT F protease: blocks Botulinum neurotoxin F light chain protease | Multiplex microsphere protease cleavage assay, flow cytometry | inhibition, % at 10 µM | 0.22% of 360,000 active; in the data active means inhibition above about 35%, passing the limit was not always enough; inconclusive means no clear call, values can overlap the other calls; further: plate controls were buffer without enzyme for full effect and enzyme alone for no effect
BJeLR viability: kills HRASV12-expressing BJeLR cells; BJeLR (HRASV12) viability, CellTiter-Glo ATP luminescence, 48 h; inhibition, % (no concentration beside the values); 0.17% of 300,000 active; AID 1554; in the data active means inhibition above about 50%; inconclusive means no clear call, values can overlap the other calls
Starred values were filed as active, the others as inactive; i = inactive; ? = inconclusive; . = not tested or not shown; ! = not active in a repeat. Unless noted, no stated cut-off is given here; in the data, active means inhibition above about 30%; inconclusive means no clear call, values can overlap the other calls; inactive means below that.

SMILES	BoNT-A LC inh2	Anthrax LF inh2	Autofluor counter	BH1578 lux ind	BoNT F protease	BJeLR viability
CN(C)CCCN1C(=O)c2cccc3cccc(c23)C1=O	-1.0	0.2	3724	-0.8	9.3	-1.8
CCC1(C)Cc2ccccc2-c2nc3n(c(=O)c21)CCCCC3 (stereo not given)	-1.4	-3.8	21213*	-0.1	-1.5	-3.6
CCN(CC)CCN1C(=O)/C(=C\c2ccc(Cl)c([N+](=O)[O-])c2)SC1=Nc1ccc(OC)cc1	-2.8	-7.8	3766	-1.8	-42.5	87.7*
CC1CCCC(NC(=O)CSc2nnc(-c3cccnc3)n2N)C1C (stereo not given)	0.7	3.0	18627*	i	10.0	.
O=C(Nc1ccc(S(=O)(=O)Nc2ncccn2)cc1)C12CC3CC(CC(Cl)(C3)C1)C2	0.2	-0.8	4165	i	3.6	.
Cc1ccccc1NC(=O)Nc1nc(C(N)c2ccccc2)cs1 (stereo not given)	-0.2	-8.5	3452	-5.9	-3.5	.
CCc1ccc(CCC(=O)N2CCN(S(=O)(=O)c3ccc(Br)cc3)CC2)cc1	-0.6	-4.9	2981	-1.3	-6.3	.
CC1=C(C(=O)Nc2cc(C)ccc2C)C(c2cccs2)NC(=S)N1 (stereo not given)	-4.6	0.1	21275*	14.3	-6.3	7.4
Cc1ccc(SC(C)C(=O)Nc2cccc(N(C)S(C)(=O)=O)c2)cc1 (stereo not given)	6.3	-14.9	19657*	-0.2	10.3	-1.2
O=C(O)c1ccccc1	0.1	0.1	5529	-0.4	10.7	.
COC(=O)c1ccc(C)c(NC(=O)c2nn(C)c(=O)c3ccccc23)c1	?	-3.7	22678*	2.0	1.2	6.3
COC(=O)C1=C(C)NC(=O)NC1c1ccccc1 (stereo not given)	-2.0	-2.8	23564*	-0.5	-2.8	3.5
CCCCn1nnnc1C(c1ccccc1)N1CCN(c2ncccc2C(F)(F)F)CC1 (stereo not given)	-1.1	4.0	4747	.	-2.2	.
COc1ccc2c(C)cc(SCC(=O)N3CCOCC3)nc2c1	1.7	5.6	6037	-0.6	36.1*	-6.2
Cn1nc(C(=O)NC2CCCCC2)c2ccccc2c1=O	?	-1.0	21828*	-3.0	2.9	-11.8
COc1cc2c(cc1OC)CN(CC(=O)Nc1ccc(C)cc1)CC2	0.4	-2.3	20583*	-0.2	-2.1	-1.9
CC1C(=O)N(Cc2cn(Cc3ccco3)nn2)CCS(=O)(=O)N1Cc1ccc(-c2ccccc2C(F)(F)F)cc1 (stereo not given)	-0.4	-3.8	5883	.	9.6	.
CNC(=O)COC(=O)c1nc(-n2nc(C)cc2C)ccc1Cl	-0.8	-0.1	24164*	-0.2	-2.8	-0.9
O=C(c1cccs1)N1CCc2ccccc21	1.3	1.8	21871*	i	1.4	-7.7
CCOC(=O)CCS(=O)(=O)c1nc(-c2ccccc2)cc(C(F)(F)F)n1	-1.0	-1.5	2373	i	-0.4	23.2
Nn1c(SCC(=O)Nc2ccc(F)cc2)nnc1C1CCCCC1	?	-4.6	21577*	-2.1	2.8	-4.4
Cc1cc(C(=O)CN2C(=O)c3ccccc3C2=O)c(C)n1Cc1cccs1	-4.4	-1.1	24091*	-0.2	-3.0	-6.5
CC(C)C(=O)N1CCC1(C)C(=O)NCc1ccc(F)cc1Cl (stereo not given)	-0.2	-3.0	3563	-0.3	8.2	.
Cc1ccc(C)c2[nH]c(=O)c(CN(Cc3nnnn3C3CCCCC3)CC3CCCO3)cc12 (stereo not given)	0.7	1.2	10836	-0.5	7.1	2.2
CNC(=O)CSc1nnc(COc2ccc(Cl)cc2)n1CCOC	1.8	0.8	22197*	-0.2	3.8	-13.6
SMILES	BoNT-A LC inh2	Anthrax LF inh2	Autofluor counter	BH1578 lux ind	BoNT F protease	BJeLR viability
Cc1nnc(SCC(=O)Nc2ccc3c(c2)OCCO3)s1	-5.4	-1.0	21759*	-0.2	-5.1	-2.3
Cc1cc(C)c(NC(=O)CS(=O)CC(=O)N2CCN(c3ccccc3)CC2)c(C)c1 (stereo not given)	-0.2	-1.9	16393*	-0.5	-1.6	-1.4
COc1ccc(OCC(=O)N2CCN(C(=O)c3cccc4ccccc34)CC2)cc1	3.4	0.8	21547*	1.7	4.8	2.3
Cc1cc2ncn(/N=C/c3ccc(-c4ccccc4)o3)c2cc1C	1.7	-0.3	21563*	1.3	3.0	-1.2
O=C(O)c1cocc1C(=O)O	0.0	-1.3	3870	i	0.0	.
CCOC(=O)CSc1nc(C)c(C(C)=O)cc1C#N	-2.6	-1.2	23558*	i	-2.4	-5.8
O=C(NNc1nc(-c2ccccc2)cs1)c1ccccc1	0.5	-10.8	22139*	-5.3	-3.1	-4.6
O=C(Nc1ccc(F)cc1)N1CCCCCC1	1.5	2.5	5338	-1.6	6.2	4.7
Cc1ccc(NC(=O)c2cccc(S(=O)(=O)N3CCCC3)c2)nc1	3.1	1.7	5584	i	0.7	1.5
COc1ccc(C2SCC(=O)Nc3c2c(C)nn3-c2ccccc2)cc1 (stereo not given)	-0.9	0.7	5052	-0.5	-9.6	10.2
COC(=O)c1ccc(C(=O)OC)c(NC(=O)CN2CCCCC2)c1	0.0	0.3	2051	i	-2.8	-18.3
COc1cccc(NC(=O)CCC2CCN(C(=O)C(OC)c3ccccc3)CC2)c1 (stereo not given)	0.0	-1.6	3505	3.1	0.1	.
CCCCCCCCN1C(=O)[C@H](CC(=O)NCc2ccccc2)C[C@@]2(C(=O)OC)CCCCC=C12	-0.6	8.5	6717	.	-2.2	.
Cc1sc2nc(SCC(=O)NCCOCCO)n(C)c(=O)c2c1C	3.1	-2.6	21931*	i	3.4	.
NC(=O)C1(N2CCCCC2)CCN(C(=S)NCCc2ccccc2)CC1	0.4	2.9	4719	i	-5.6	10.2
O=C1CCCN1CN(C(=O)c1ccc2c(c1)OCO2)c1cccc(Cl)c1	1.1	11.0	9226	0.1	10.1	-2.8
CCN(CC)S(=O)(=O)c1ccc(F)c(C(=O)NCCC(C)C)c1	?	0.9	17171*	-0.2	-2.4	5.3
COC(=O)c1sc2ccccc2c1C(=O)OC	?	3.6	22728*	i	3.5	0.0
COCCNC(=O)c1ccc(CS(=O)(=O)c2cccc(C(F)(F)F)c2)o1	-4.8	-0.4	4003	-0.4	-3.0	2.7
COc1ccccc1N(C(=O)c1snc(C(N)=O)c1N)C(C(=O)NC1CCCC1)c1ccc(N(C)C)cc1 (stereo not given)	-0.4	3.3	2939	0.0	-12.1	3.5
CCCCOC(=O)C1=C(C)Nc2ncnn2C1c1ccc(OC)c(OC)c1 (stereo not given)	?	-1.2	21510*	1.4	-8.6	-5.2
O=C(NCC(F)(F)F)c1cc2c(c(-c3cccc(-c4ccccc4F)c3)n1)[C@H](CCO)N(C(=O)CC1CC1)C2	0.4	-3.3	6257	.	-4.9	.
O=C(CN1CCN(S(=O)(=O)c2ccccc2)CC1)Nc1ccc(Cl)cn1	-0.8	-0.8	3805	-0.2	?	5.0
O=C1CCCN1CC(O)CS(=O)(=O)c1ccc(Cl)cc1 (stereo not given)	1.2	0.9	22765*	-3.5	0.4	-3.0
O=C(COc1ccc(Cl)cc1)Nc1ccc(C(=O)NCc2cccnc2)cc1	-0.6	-0.8	10237	-0.4	2.9	87.3*
CN(C)CCO/N=C(\c1ccc(Br)cc1)c1cccnc1	-81.9	-50.1	21777*	0.2	?	-9.4
